PAFAH2 FP inh – PAFAH2 (human) inhibition. Q99487. recombinant PAFAH2, FP-rhodamine activity probe, fluorescence polarization. inhibition, % at 3.39 µM. actives 0.99% (n = 340,000);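 active means inhibition above the mean over all tested compounds plus 3 SD, cut at about 30% in these data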;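 further: inhibitors block probe labeling of enzyme so polarization drops; 0% = enzyme with DMSO and 100% = wells lacking PAFAH2 protein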
PAFAH1B2 inh – inhibitors of human PAFAH1B2; actives 1.2% (n = 340,000); recombinant PAFAH1B2, FP-rhodamine activity probe, fluorescence polarization; AID 492953; inhibition, % at 3.39 µM; P68402;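 active means inhibition above the mean of all tested compounds plus 3 SD, cut at about 24% in these data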;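 further: 0% = enzyme with DMSO and 100% = wells lacking PAFAH1B2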
Target sequence (P68402 whole entry, looked up): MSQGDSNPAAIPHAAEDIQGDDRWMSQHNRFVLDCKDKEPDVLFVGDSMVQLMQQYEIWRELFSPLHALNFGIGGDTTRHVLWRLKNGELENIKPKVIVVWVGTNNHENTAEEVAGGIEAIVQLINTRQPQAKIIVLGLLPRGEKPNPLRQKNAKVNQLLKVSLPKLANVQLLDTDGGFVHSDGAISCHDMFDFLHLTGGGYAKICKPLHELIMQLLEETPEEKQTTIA
pPAFAH FP inh – inhibitors of human plasma PAF acetylhydrolase (pPAFAH). actives 1.5% (n = 330,000). inhibition, % at 3.39 µM. recombinant pPAFAH, FP-rhodamine probe fluorescence polarization. Q13093. AID 463082;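 active means inhibition above the mean inhibition across the screen plus 3 SD, cut at about 25% in these data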;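 further: inhibitors block binding of the rhodamine activity-based probe so polarization drops; 0% = enzyme with DMSO and 100% = wells lacking pPAFAH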
DAGLB inhibitor – diacylglycerol lipase beta (human) inhibition | Q8NCG7 | HEK293T DAGLB membrane lysate, EnzChek fluorogenic substrate | inhibition, % at 5.17 µM | actives 0.059% (n = 340,000); in the data active means inhibition above about 34%;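 further: 0% = enzyme with vehicle and 100% = wells lacking enzyme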
HTRA1 inh – inhibitors of human serine peptidase HTRA1; recombinant HTRA1, FP-rhodamine activity-based probe, fluorescence polarization; AID 504803; Q92743; actives 0.5% (n = 340,000); inhibition, % at 5.96 µM; in the data active means inhibition above about 36%;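 further: 0% = enzyme with DMSO and 100% = wells lacking enzyme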
Target sequence (Q92743 whole entry, looked up): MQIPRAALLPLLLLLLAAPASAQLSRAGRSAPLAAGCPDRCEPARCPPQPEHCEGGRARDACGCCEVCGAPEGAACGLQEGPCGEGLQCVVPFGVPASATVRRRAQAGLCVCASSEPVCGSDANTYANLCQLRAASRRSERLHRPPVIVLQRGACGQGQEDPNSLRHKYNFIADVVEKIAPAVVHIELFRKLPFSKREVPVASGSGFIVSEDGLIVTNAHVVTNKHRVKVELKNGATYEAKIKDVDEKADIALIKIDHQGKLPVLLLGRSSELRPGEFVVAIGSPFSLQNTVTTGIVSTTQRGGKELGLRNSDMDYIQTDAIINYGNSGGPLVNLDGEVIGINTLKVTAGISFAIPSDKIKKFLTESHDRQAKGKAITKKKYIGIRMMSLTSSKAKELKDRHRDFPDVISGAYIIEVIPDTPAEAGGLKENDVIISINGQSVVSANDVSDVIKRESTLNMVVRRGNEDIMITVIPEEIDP
PAFAH1B3 inh – inhibitors of human PAFAH1B3; inhibition, % at 3.39 µM; Q15102; actives 0.28% (n = 340,000); recombinant PAFAH1B3, FP-rhodamine probe, fluorescence polarization;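 active means inhibition above the screen-wide average of all tested compounds plus 3 SD, cut at about 25% in these data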;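 further: 0% = enzyme with DMSO only and 100% = wells lacking PAFAH1B3 protein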
* hit, by the source's call. Most compounds without a hit are left out; they make up all but 2.8% or so of the library.

N#Cc1c(-c2c(Cl)cccc2Cl)noc1/C=C/Nc1ccc(C(=O)O)cc1 was read as PAFAH2 FP inh 22.0, PAFAH1B2 inh -2.2, pPAFAH FP inh 24.6*, DAGLB inhibitor 9.1, HTRA1 inh -31.3 and PAFAH1B3 inh -7.8.
`CCCn1c(=N)c(S(=O)(=O)c2ccccc2)cc2c(=O)n3ccccc3nc21` gave PAFAH2 FP inh 13.6, PAFAH1B2 inh 4.1, pPAFAH FP inh 6.7, DAGLB inhibitor 0.4, HTRA1 inh -5.2 and PAFAH1B3 inh 3.7.
`O=C(Nc1c(C(=O)O)[nH]c2ccccc12)NC1CCCCC1` gave PAFAH2 FP inh 44.8*, PAFAH1B2 inh 27.2*, pPAFAH FP inh 10.8, DAGLB inhibitor 2.0, HTRA1 inh 2.4 and PAFAH1B3 inh -3.5.
`O=C(CCC(=O)c1ccc(F)cc1)NCC1(N2CCCCC2)CCCCC1` gave PAFAH2 FP inh -0.2, PAFAH1B2 inh 5.0, pPAFAH FP inh -8.4, DAGLB inhibitor -1.5, HTRA1 inh 3.2 and PAFAH1B3 inh 2.0.
For CC(=O)OC[C@]12CC[C@H]3[C@@](C)(CC[C@H]4C(C)(C)CCC[C@]34C)[C@@H]1C[C@H](C1=CC(=O)O[C@@H]1OC(C)=O)O2 the results were pPAFAH FP inh 44.9*.
`O=C(O)c1ccc(NCc2ccc3c(c2)OCO3)cc1` gave PAFAH2 FP inh 1.7, PAFAH1B2 inh 24.8*, pPAFAH FP inh -4.3, DAGLB inhibitor -1.8, HTRA1 inh 6.8 and PAFAH1B3 inh -2.1.
Screening N#Cc1c(N)sc(=S)c2c1CCN(Cc1ccccc1)C2 returned pPAFAH FP inh 40.4*.
C[n+]1c(/C=C/c2ccc(O)cc2)ccc2ccccc21 was read as PAFAH2 FP inh -10.7, PAFAH1B2 inh -4.0, pPAFAH FP inh -0.4, DAGLB inhibitor 0.6, HTRA1 inh -4.6 and PAFAH1B3 inh 9.1.
CCCc1ccc(Oc2cc(Cl)nc(N)n2)cc1 was read as PAFAH2 FP inh 11.3, PAFAH1B2 inh 6.4, pPAFAH FP inh 26.3*, DAGLB inhibitor -5.5, HTRA1 inh -0.2 and PAFAH1B3 inh 10.2.
For Cc1ccc(CC(=O)OCC(=O)NC2CCCC(C)C2C)cc1C (stereo not drawn) the results were PAFAH2 FP inh 38.5*, PAFAH1B2 inh 4.2, pPAFAH FP inh 29.3*, DAGLB inhibitor -4.1, HTRA1 inh -0.1 and PAFAH1B3 inh 10.1.
For Cc1ccc(NC(=O)CN(C)S(=O)(=O)c2cccc3nsnc23)cc1 the results were PAFAH2 FP inh -3.4, PAFAH1B2 inh 7.7, pPAFAH FP inh 2.1, DAGLB inhibitor -1.1, HTRA1 inh -1.8 and PAFAH1B3 inh 7.1.
`CN(Cc1ccc2c(c1)OCCO2)C(=O)CSc1ncnc2sccc12` gave PAFAH2 FP inh -0.2, PAFAH1B2 inh -5.1, pPAFAH FP inh 5.9, DAGLB inhibitor -3.3, HTRA1 inh -0.6 and PAFAH1B3 inh 1.3.
`O=C(OCCCC(=O)N1CCOCC1)c1ccccc1` gave PAFAH2 FP inh 10.8, PAFAH1B2 inh -0.1, pPAFAH FP inh -1.9, DAGLB inhibitor -1.0, HTRA1 inh 6.0 and PAFAH1B3 inh 2.8.
For Cc1ccc(S(=O)(=O)NCc2ccccc2)cc1C(=O)NCCc1ccc(S(N)(=O)=O)cc1 the results were PAFAH2 FP inh 1.3, PAFAH1B2 inh 7.7, pPAFAH FP inh -1.1, DAGLB inhibitor -1.2, HTRA1 inh 3.8 and PAFAH1B3 inh 3.2.
For COc1ccccc1CN(C)CC(=O)NC(=O)NC1CCCCC1 the results were PAFAH2 FP inh -0.3, PAFAH1B2 inh 0.2, pPAFAH FP inh 33.6*, DAGLB inhibitor -3.0, HTRA1 inh -5.5 and PAFAH1B3 inh -1.6.
For Cc1ccc(C)c2[nH]c(=O)c(CN(Cc3ccco3)C(=S)NCC3CCCO3)cc12 (stereo not drawn) the results were PAFAH2 FP inh 0.7, PAFAH1B2 inh 11.3, pPAFAH FP inh 3.3, DAGLB inhibitor 1.2, HTRA1 inh -5.7 and PAFAH1B3 inh 5.8.
Cn1c(N)c(C(=O)COC(=O)c2ccnc3ccccc23)c(=O)n(C)c1=O was read as PAFAH2 FP inh -9.3, PAFAH1B2 inh 5.7, pPAFAH FP inh 4.4, DAGLB inhibitor -1.1, HTRA1 inh -3.8 and PAFAH1B3 inh 2.1.
O=c1oc(-c2ccccc2[N+](=O)[O-])nc2ccccc12 was read as PAFAH2 FP inh 44.8*, PAFAH1B2 inh -1.9, pPAFAH FP inh 0.0, DAGLB inhibitor -2.2, HTRA1 inh -33.0 and PAFAH1B3 inh 3.4.
COc1cc2c(cc1CN1CCN(C(=O)c3cc(OC)c(OC)c(OC)c3)CC1)OCO2 was read as PAFAH2 FP inh 8.1, PAFAH1B2 inh -0.6, pPAFAH FP inh 0.8, DAGLB inhibitor -0.8, HTRA1 inh 2.7 and PAFAH1B3 inh 7.1.
Screening Cc1oc2cc(Br)c(O)c(Br)c2c1-c1ccccc1 returned PAFAH2 FP inh 71.9*, PAFAH1B2 inh 16.1, pPAFAH FP inh 17.3, DAGLB inhibitor -5.6, HTRA1 inh -17.5 and PAFAH1B3 inh -3.6.
Screening COc1cc(/C=N/N2CCN(c3ccc(Cl)cc3)CC2)cc(OC)c1OC(C)=O returned PAFAH2 FP inh -1.6, PAFAH1B2 inh 25.4*, pPAFAH FP inh -0.3, DAGLB inhibitor -4.4, HTRA1 inh -4.7 and PAFAH1B3 inh 9.1.
`N#Cc1cc2c(nc1SCC(N)=O)CCCCC2` gave PAFAH2 FP inh -4.3, PAFAH1B2 inh 2.1, pPAFAH FP inh 3.6, DAGLB inhibitor 0.7, HTRA1 inh 8.4 and PAFAH1B3 inh 5.5.
`N#Cc1cccc(NC(=O)CSc2ccc3c4c(cccc24)C(=O)c2ccccc2-3)c1` gave PAFAH2 FP inh 35.9*, PAFAH1B2 inh 29.8*, pPAFAH FP inh 23.4, DAGLB inhibitor -83.7, HTRA1 inh 1.7 and PAFAH1B3 inh 27.4*.
Screening CC1CCC2(CC1)NC(=O)N(CC(=O)Nc1sc3c(c1C(N)=O)CCC3)C2=O (stereo not drawn) returned PAFAH2 FP inh 18.6, PAFAH1B2 inh 9.5, pPAFAH FP inh 24.6*, DAGLB inhibitor 2.2, HTRA1 inh 1.7 and PAFAH1B3 inh 11.0.
Screening Cc1ccc(SCCC(=O)NCCSCc2ccccc2C)cc1 returned PAFAH2 FP inh -1.3, PAFAH1B2 inh 42.0*, pPAFAH FP inh 4.0, DAGLB inhibitor -8.5, HTRA1 inh -29.8 and PAFAH1B3 inh 2.0.
For O=[N+]([O-])c1ccccc1/C=C/C=N/n1c(-c2ccccc2)n[nH]c1=S the results were PAFAH2 FP inh -1.4, PAFAH1B2 inh -0.7, pPAFAH FP inh 4.7, DAGLB inhibitor -0.5, HTRA1 inh -0.4 and PAFAH1B3 inh 4.6.
CC(Sc1ccc(Cl)cc1)C(=O)Nc1ccc2c(c1)OCO2 (stereo not drawn) was read as PAFAH2 FP inh -0.9, PAFAH1B2 inh 4.1, pPAFAH FP inh 7.3, DAGLB inhibitor -2.7, HTRA1 inh 1.1 and PAFAH1B3 inh -3.2.
For Cc1nc(SCCc2ccccc2)[nH]c(=O)c1C the results were PAFAH2 FP inh 2.0, PAFAH1B2 inh 6.0, pPAFAH FP inh 26.6*, DAGLB inhibitor -0.6, HTRA1 inh 3.3 and PAFAH1B3 inh 7.2.

Assay outcomes (PubChem BioAssay)
